# High-throughput results deposited in PubChem by Broad Institute.
# MITF act – increases MITF-driven TRPM1 promoter luciferase signal. SK-MEL-5 TRPM1-promoter luciferase, 24 h; % of positive control, neutral wells = 0. activation, % at 12.5 µM. actives 0.75% (n = 300,000);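 active = mean activation of at least 80% with every replicate also reaching 80%; inconclusive = mean reaches 80% but some replicate falls short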;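 note: 0% = neutral control wells and 100% = parthenolide positive control wells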
# miR122 inh – inhibitors of miR-122 in Huh7 cells | Huh7 miR-122 Renilla luciferase sensor, 48 h; neutral wells = 0, positive control = 100 | activation (reporter increase), % at 12.5 µM | actives 0.3% (n = 340,000);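 active = mean replicate activation score at least 90 and every replicate individually at or above 90; inconclusive = only one of the two criteria met; inactive = neither criterion met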;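 note: higher luciferase means less miR-122 activity so hits act as miR-122 inhibitors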
# Wnt act – Wnt/beta-catenin pathway activation; Wnt/beta-catenin reporter cell assay, activator, plate reader; activation, % at 9.35 µM; actives 1.2% (n = 300,000); AID 743398; in the data active = activation above about 30%, passing the limit was not always enough; inconclusive = no clear call, values can overlap the other calls;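 note: 0% = neutral control wells and 100% = positive control wells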
# esBAF inh – inhibitors of esBAF chromatin remodeling in mouse ES cells. Bmi1-luciferase knock-in reporter, 24 h; 100% = twice the neutral-well signal. reporter increase, % at 12.5 µM. actives 2% (n = 350,000). AID 602393; in the data active = activation above about 40%; inconclusive = no clear call, values can overlap the other calls;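 note: 0% = median of the plate's neutral control wells and 100% = double that signal; a rise in the Bmi1 reporter signal indicates esBAF inhibition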
# HIV Env fusion – blocks HIV Env-driven cell-cell fusion. HeLa-JRFL Env/CEM21 cell fusion, luciferase. inhibition, % at 12.3 µM. actives 1.1% (n = 360,000);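 active = mean replicate inhibition score of at least 50 and every replicate individually at or above 50; inconclusive = only one of the two criteria met; inactive = mean below 50 and not all replicates reaching 50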;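 note: 0% = plate neutral controls and 100% = maraviroc near 300 nM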
# Numbers without * were called inactive; ? = inconclusive; nt = no result given; [ ] = another dose, or the depositor's remark. Only some compounds are listed: those with a hit (about 3.4% of all), similar ones and a draw of the others.
SMILES,MITF act,miR122 inh,Wnt act,esBAF inh,HIV Env fusion
C=CCN(C(=O)c1oc2c(Cl)cc(C)cc2c1C)C1CCS(=O)(=O)C1 (configuration not stated),111.4*,-3.5,28.9,64.1*,-61.1
COc1ccc(NC(=S)c2ccncc2)cc1,-6.7,nt,8.6,nt,-285.3
CCC(C)N(C(=O)COC(=O)c1cc([N+](=O)[O-])ccc1N)C1CCS(=O)(=O)C1 (configuration not stated),-6.9,-11.0,-1.6,nt,70.5*
COCC(=O)N1CCCCN2[C@@H](CO)[C@@H](c3ccc(-c4ccccc4)cc3)[C@@H]2C1,nt,2.7[16.7 µM],nt,nt,nt
O=C(C[C@H]1C=C[C@@H](NC(=O)Nc2ccccc2F)[C@H](CO)O1)NCc1ccc(-c2ccccc2)cc1,nt,-4.4[16.7 µM],nt,-7.8,56.6*[16.7 µM]
COCC#Cc1cnc2c(c1)C(=O)N([C@@H](C)CO)C[C@H](C)[C@H](CN(C)C(=O)Nc1cc(F)ccc1F)O2,nt,-9.0[16.7 µM],nt,7.1,nt
O=C(NC[C@@H]1[C@H](c2ccccc2)[C@@H](CO)N1C(=O)Cc1cccnc1)C1CCC1,nt,57.1[16.7 µM],nt,-3.3,nt
CCc1nnc(NC(=O)C2CCCCC2)s1,21.7,nt,nt,nt,nt
COc1cccc(C2(O)CC(C(F)(F)F)=NN2C(=O)c2ccccn2)c1 (configuration not stated),36.4,0.4,45.4*,nt,-28.5
CCCCOc1ccc(C(=O)Nc2cccc(C)n2)cc1,102.5*,-0.8,nt,20.7,-34.4
CCOC(=O)c1sc(NC(=O)C2CCC2)cc1C,44.2,-12.0,37.1*,50.0*,-46.1
CO[C@H]1CN(C)C(=O)c2cc(NC(C)=O)ccc2OC[C@@H](C)N(Cc2nccs2)C[C@H]1C,nt,-2.7[16.7 µM],nt,-6.1,70.1*[16.7 µM]
C=CCNC(=O)C1CC(=O)N(c2ccc(OCC(=O)Nc3ccc(C)cc3)cc2)C1 (configuration not stated),2.8,0.9,nt,-5.4,nt
COc1ccc(NC(=O)c2c(Cl)n(C)c3ccccc23)cc1,15.8,19.9,-0.7,58.6*,nt
C[C@@H]1CN([C@@H](C)CO)C(=O)Cc2cc(NC(=O)Nc3cccc4ccccc34)ccc2O[C@H]1CN(C)C(=O)Nc1ccc2c(c1)OCO2,nt,-0.3[16.7 µM],nt,-3.9,11.7[16.7 µM]
CC(=O)c1ccc(NC(=O)c2cc(CC(C)C)nc3ccccc23)cc1,nt,0.9,-1.7,25.2,57.8*
C[C@@H]1CN([C@@H](C)CO)C(=O)c2cc(NS(=O)(=O)c3cn(C)cn3)ccc2O[C@@H]1CN(C)C(=O)Nc1ccc(F)cc1,nt,-1.9[16.7 µM],nt,-2.2,0.4[16.7 µM]
COc1ccc(CCNC(=O)c2cc(-c3cccs3)on2)cc1OC,-39.3,nt,9.8,-0.1,nt
Cc1ccc(S(=O)(=O)NC(C)(C)CSc2nnc(Nc3ccccc3)s2)cc1,-2.2,?,nt,4.9,57.5*
C[C@@H]1CCCCO[C@@H](CN(C)C(=O)C2CCCCC2)[C@H](C)CN([C@@H](C)CO)C(=O)c2cc(NC(=O)C3CCCCC3)ccc2O1,nt,-7.9[16.7 µM],nt,10.2,8.3[16.7 µM]
O=C(NCC[C@H]1CC[C@H](NS(=O)(=O)c2ccc(F)cc2)[C@@H](CO)O1)Nc1ccc(F)cc1,nt,nt,nt,8.3,3.7[16.7 µM]
NS(=O)(=O)c1ccc2nc(NC(=O)CS(=O)(=O)c3ccccc3)sc2c1,15.9,-8.6,-2.1,1.3,-3.6
CC(C)C[C@@H]1COCc2cn(nn2)CC[C@H](Cc2ccccc2)C(=O)N1,nt,nt,nt,nt,0.7[16.7 µM]
O=[N+]([O-])c1ccc(Sc2cccc3cccnc23)cc1,6.5,1.2,10.5,46.3*,nt
COC(=O)c1c(NC(=O)CCC(=O)O)sc(Cc2ccccc2)c1C,-0.3,-17.5,6.8,nt,13.8
SMILES,MITF act,miR122 inh,Wnt act,esBAF inh,HIV Env fusion
COc1ccccc1-c1cnc2c(c1)C(=O)N([C@H](C)CO)C[C@H](C)[C@H](CN(C)CC1CCOCC1)O2,nt,13.2[16.7 µM],nt,-2.1,nt
COc1ccc(N=CC2=C(O)CC(C)(C)CC2=O)cc1,31.6,9.9,nt,49.4*,nt
Nc1ccc2oc(-c3ccccc3Cl)cc(=O)c2c1O,29.5,13.3,21.2,59.7*,-38.2
CNc1sc(C(=O)c2ccc(F)cc2)c(N)c1-c1nc2ccccc2s1,6.7,-0.5,-0.7,24.3,-104.3
Cc1ccccc1-c1nc(-c2ccc(Br)o2)no1,32.0,4.5,?,15.1,-68.6
CC(C)(C)c1ccc(C(=O)CC(=O)c2cc(Cl)ccc2O)cc1,-5.5,6.7,nt,10.3,83.5*
O=C(Nc1ccc(Cc2ccc(NC(=O)Nc3cccnc3)cc2)cc1)Nc1cccnc1,nt,-5.0,-1.8,56.0*,13.3
Cc1ccc(S(=O)(=O)Nc2ccc3c(c2)C(=O)N([C@@H](C)CO)C[C@H](C)[C@@H](CN(C)C(=O)C2CCCCC2)OCCCC[C@@H](C)O3)cc1,nt,-3.7[16.7 µM],nt,2.4,-30.8[16.7 µM]
COc1ccccc1NS(=O)(=O)c1cc(NC(=O)c2cccs2)ccc1N1CCOCC1,9.8,111.7*,8.6,4.6,-137.2
COC(=O)C[C@@H]1C[C@@H]2c3cc(NC(=O)C4CCC4)ccc3O[C@@H]2[C@@H](CO)O1,nt,0.9[16.7 µM],nt,0.8,24.2[16.7 µM]
COc1cc(/C=C2\C(=O)N(c3cccc(C(=O)O)c3)N=C2C)ccc1OCc1ccccc1,nt,3.9,10.9,52.3*,-10.9
CCOc1ccc(C(=O)Nc2cccc(C)n2)cc1,nt,-0.5,-3.1,-32.0,nt
S=C(c1ccc(-c2ccc(Br)cc2)o1)N1CCCCC1,71.5,0.6,46.1*,48.4*,-78.7
Cc1ccc(-c2nc3ccccc3c(=O)o2)cc1,20.0,2.1,3.5,39.6,-38.2
COc1ccc(S(=O)(=O)Nc2ccc3c(c2)CC(=O)N([C@@H](C)CO)C[C@@H](C)[C@@H](CN(C)S(=O)(=O)c2ccccc2)O3)cc1,nt,0.2[16.7 µM],nt,-1.4,7.7[16.7 µM]
CN(C)c1ccc(/C=C2\CCCc3c2nc2ccccc2c3C(=O)O)cc1,70.2,-2.4,17.9,58.8*,-67.1
Cc1nc2ccccn2c1C(=O)/C=C/c1ccc(F)cc1,-10.2,-7.5,nt,100.4*,nt
Cc1ccc(S(=O)(=O)N2[C@@H](c3cccc(Cl)c3)C(C(=O)OC(C)(C)C)=CC[C@H]2c2cccc(Cl)c2)cc1,nt,-4.2,-3.9,-0.8,12.9
O=C(CCN1CCCCC1)N[C@@H]1CC[C@@H](CCNC(=O)c2cc(Cl)cc(Cl)c2)O[C@H]1CO,nt,nt,nt,1.3,-5.4[16.7 µM]
CN1CCN(C(=O)C[C@@H]2C[C@H]3c4cc(NC(=O)Nc5ccccc5)ccc4O[C@H]3[C@@H](CO)O2)CC1,nt,9.6[16.7 µM],nt,-2.9,-23.7[16.7 µM]
Cc1ccc(-c2cc(C(=O)NC3=NCCS3)c3ccccc3n2)cc1C,45.5,-3.7,40.1*,nt,nt
